Reference: PubChem BioAssay AID1224854 (National Center for Advancing Translational Sciences (NCATS), 2016)
Inconclusive results are not listed. Unmarked numbers belong to inactive results. The source made the active and inactive calls. Calls follow the shape of the dose curve; as a rule, active = well fitted activation curve with a large enough effect; inconclusive = small, poorly fitted or top-dose-only effect; inactive = flat fitted curve, though single readings scatter.

assay: Cell viability assay for measurement of the protective activity of small molecules against cell death caused by Zika virus infection in human astrocytoma cells; details: SNB-19 Zika virus cytoprotection, ATP luminescence, 72 h; series mostly up to 46.1 µM; protection from virus-induced cell death: at the top concentration
Text: National Center for Advancing Translational Sciences [NCATS] Johns Hopkins University School of Medicine Florida State University Assay Overview: Zika virus infection causes cell death in certain cell types including human neural progenitor cells (hNPCs), astrocytes, and astrocytoma cell line (SNB-19). This cell viability assay measures the ATP content (level) in human astrocytoma cells (SNB-19) using a luminescence readout that is proportional to viable cell numbers. Decrease in the luminescence signal after Zika virus infection indicates the cell death caused by Zika virus. Small molecule inhibitors […] the decreased luminescence signal after Zika virus infection, indicating the protective effect of that small molecule on the cell death caused by Zika virus infection. This observed protective effect of small molecules against Zika virus induced cell death may result from inhibition of virus replication or cellular response to the virus infection.
Assay Protocol Summary: The medium for SNB-19 cells is composed of RPMI 1640 (ATCC, Cat.# 30-2001), 10% fetal bovine serum (FBS) (GE healthcare Life Sciences, Cat.# SH30071.03), and 1% Pen/Strep (Gibco, Cat.# 15140-122). The ATP content assay kit (PerkinElmer, Cat.# 6016731) was used to determine cell viability. The reagent was reconstituted and prepared as described by the manufacturer. Cells were seeded in 384- or 1536-well assay plates and cultured at 37 C with 5% CO2 for 16 to 20 hours. The typical cell seeding density in the 1536-well plate assay is 250 cells/well in 3ul medium for SNB-19 cells in tissue culture treated plates. Compounds were added to cells and incubated for one hour before addition of ZIKV solution to cells (2 FFU/cell). After incubation at 37 C with 5% CO2 for 72 hours, the reagent mixture of the ATP content assay kit was added to each well, followed by incubation at room temperature for 10 minutes. The luminescence intensity of the assay plates was measured using a ViewLux plate reader (PerkinElmer). […] The percentage inhibitions of the decreased cell viability by small molecule inhibitors were then calculated.

SMILES | protection from virus-induced cell death | Potency
NC(=O)c1cccc2[nH]c(-c3ccc([C@H]4CCCN4)cc3F)nc12 | -12.1% | –
CN1CCN(c2cc3c(nn2)Oc2ccccc2N3C)CC1 | -0.644% [at 23.8 µM] | –
Cc1csc(NC(=O)c2sc3nc4c(c(C(F)(F)F)c3c2N)CCC4)n1 | -15% | –
Oc1ccc(/C=C/c2cc(O)cc(O)c2)cc1 | -18.6% | –
O=c1cc(-c2ccccc2)oc2cc(O)c(O)c(O)c12 | -7.06% | –
CCCCCCCCCCCC(=O)[O][Sn]([CH2]CCC)([CH2]CCC)[O]C(=O)CCCCCCCCCCC | -1.87% | –
O=C(Nc1cc2cc[nH]c2cn1)c1ccccc1 | -20.2% | –
CCCCCCCC/C=C/C(=O)O | -6.5% | –
Clc1ccccc1-c1nc(-c2ccncc2)no1 | -3.86% | –
CC1(C)OC2=C(C(=O)c3ccccc3C2=O)[C@H](NCc2ccccc2)[C@H]1O | -22.5% [at 88.3 µM] | –
O=C(Nc1ccc([N+](=O)[O-])cc1Cl)c1cc(Cl)ccc1O | – | 1.55 µM (active)
O=c1[nH]nc(Sc2ncc([N+](=O)[O-])s2)n1-c1ccc2c(c1)OCCO2 | – | 6.15 µM (active)
CC(C(=O)O)c1ccc(C(=O)c2ccccc2)s1 (stereo not given) | -3.16% | –
CCCSc1ccc2nc(NC(=O)OC)[nH]c2c1 | 1.59% | –
O=C1NC(=O)C(=Cc2ccc(-c3ccc(F)cc3)o2)S1 | -4.09% | –
CC(C(=O)O)c1ccc(C(=O)c2cccs2)cc1 (stereo not given) | 11.1% | –
O=C1c2ccccc2C(=O)c2c(NCCc3ccc(O)cc3)ccc(NCCc3ccc(O)cc3)c21 | – | 19.5 µM (active)
O=c1cc(-c2ccccc2)oc2cc(O)cc(O)c12 | -4.33% | –
CC(=O)Oc1cccc2c1C(=O)c1c(OC(C)=O)cc(C(=O)O)cc1C2=O | 6.53% | –
CC(C)(C)OC(=O)CN(Cc1ccc(Cl)cc1)Cc1ccc([N+](=O)[O-])s1 | – | 35.5 µM (active)

SMILES | protection from virus-induced cell death | Potency
Cc1ccc(O)c(-n2nc3ccccc3n2)c1 | -2.26% | –
O=c1c(-c2ccc(O)cc2)coc2cc(O)ccc12 | -12.4% | –
COc1ccc(-c2cc(=S)ss2)cc1 | -5.82% | –
CN(C)c1ccc2cc(C(=O)N[C@@H](CCCN=C(N)CCl)C(=O)NCc3ccccc3)ccc2c1 | – | 4.35 µM (active)
COc1cccc(-c2ccc(NC(=O)C3=C(C(=O)O)CCC3)c(F)c2)c1 | -9.15% | –
Cc1ccc2c(n1)Oc1ccc(C(C)C(=O)OCC(=O)N(C)C)cc1C2 (stereo not given) | -4.14% | –
C=CCCCCCCCCC(=O)O | -10.8% | –
CC(=O)OC(C)OC(=O)C(C)c1ccc(-c2ccccc2)c(F)c1 (stereo not given) | 8.66% | –
COc1cccc2c1C(=O)c1c(O)c3c(c(O)c1C2=O)C[C@@](O)(C(=O)CO)C[C@@H]3O[C@H]1C[C@H](N)[C@H](O[C@@H]2CCCCO2)[C@H](C)O1 | -20.3% | –
CCCC(=O)OC[C@@H](OC(=O)CCC)[C@@H](OC(=O)CCC)[C@H](Cn1c2nc(=O)[nH]c(=O)c-2nc2cc(C)c(C)cc21)OC(=O)CCC | 6.76% | –
O=C(O)c1ccccc1NCCc1ccccc1 | 7.39% | –
Cc1c(C(=O)O)c(O)cc2c1C(=O)c1c(O)c([C@@H]3O[C@H](CO)[C@@H](O)[C@H](O)[C@H]3O)c(O)c(O)c1C2=O | -5.16% | –
Cc1oncc1C(=O)Nc1ccc(C(F)(F)F)cc1 | -6.36% | –
Cc1cccc(/C=C/c2ccccc2)n1 | -0.0925% | –
O=C(O)[C@H](CC(=O)N1C[C@@H]2CCCC[C@H]2C1)Cc1ccccc1 | -0.686% | –
CCN(CC)c1ccc(C(=C2C=CC(=[N+](CC)CC)C=C2)c2cc(S(=O)(=O)O)ccc2S(=O)(=O)[O-])cc1 | -9.19% | –
O=c1oc2cc(O)ccc2s1 | -5.06% | –
O=C(O)Cc1ccc(-c2ccccc2)cc1 | 3.6% | –
Oc1cc(O)cc(/C=C/c2ccc(O)c(O)c2)c1 | -15.2% | –
O=S(=O)(O)c1ccc2nc(-c3ccccc3)[nH]c2c1 | -10.1% | –
